# PubChem BioAssay AID1947 (The Scripps Research Institute Molecular Screening Center, 2009)
# Out of some 300,000 compounds screened, about 990 (0.33%) were called active.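 How the source made its calls: active means inhibition above the screen mean inhibition plus 3 SD, computed separately per campaign (cut at about 18% in these data); inactive means the rest.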 The entries come from a sample that favours actives as a whole.
# Test system: Fam108B (ABHD17B) serine hydrolase [Mus musculus]
# Experiment: inhibition of Fam108B (ABHD17B) hydrolase – biochemical, fluorescence polarization, counter-screen for RBBP9 inhibitor project, primary screen (AID 1947);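 further: inhibitors lower polarization as less probe binds the enzyme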
# Conditions: recombinant Fam108B, FP-Rh probe fluorescence polarization; at 9.51 µM; stronger effect = higher value
row,SMILES,inhibition
1,CC(C)CCN1CCN=C1N(C)C,-3.1% (inactive)
2,COc1ccccc1C1C(C#N)=C(N)Oc2c1c(-c1ccccc1)nn2-c1ccccc1 (centres undefined),24.5% (active)
3,O=C(Nc1ccc(-c2csc(Nc3cccc(C(F)(F)F)c3)n2)cc1)c1cccc(C(F)(F)F)c1,37.3% (active)
4,C=CCNC(=O)CSc1nc2scc(-c3ccco3)c2c(=O)n1CC=C,-0.48% (inactive)
5,COc1cccc(C(=O)N2CCC(n3nccc3NC(=O)C3CCOC3)CC2)c1 (centres undefined),5.08% (inactive)
6,O=C(CCCn1c(SCC(=O)c2ccccc2)nc2ccccc2c1=O)NCC1CCCO1 (centres undefined),-0.5% (inactive)
7,Cc1cc2nc3c(=O)n(Cc4ccccc4)c(=O)[nH]c3nc2cc1N,20.1% (active)
8,CC(N=Cc1nc(-c2ccccc2)oc1O)c1ccccc1 (centres undefined),4.55% (inactive)
9,CC(=O)Nc1cccc(Nc2nc(-c3cccs3)nc3ccccc23)c1,-19.2% (inactive)
10,CCc1ccc2ncc(C(=O)c3ccccc3)c(N3CCOCC3)c2c1,0.71% (inactive)
11,S=C(Nc1ccc2c(c1)OCO2)N1CCCC1,-2.94% (inactive)
12,COc1ccc(-c2nc(CS(=O)CC(=O)NCc3ccccc3)c(C)o2)cc1OC (centres undefined),0.72% (inactive)
13,CC(O)c1ccc(OCCN(C)c2ccccn2)cc1 (centres undefined),8.79% (inactive)
14,Clc1ccccc1CSc1nnc(-c2ccco2)c(-c2ccco2)n1,18.8% (active)
15,c1ccc(C2=Nc3cccc4cccc(c34)N2)cc1,31.5% (active)
16,COc1ccc(NC(=O)CCCN2C(=O)C(c3ccccc3)Oc3cccnc32)cc1 (centres undefined),-1.86% (inactive)
17,CC[N+](C)(CC)CCC[n+]1c(-c2ccccc2)c2cc(N)ccc2c2ccc(N)cc21,74.1% (active)
18,O=C(Cn1cc(/C=N/NC(=O)c2cccc(C(F)(F)F)c2)c2ccccc21)Nc1ccc(F)cc1,4.38% (inactive)
19,O=C(CNC(=O)c1ccccc1F)c1ccc(Br)cc1,0.62% (inactive)
20,C/C(=C\c1ccco1)C1Nc2cccc3cccc(c23)N1,18.5% (active)
21,Cc1cc(C)c(S(=O)(=O)n2cc(C(C)C(N)C(=O)O)c3ccccc32)c(C)c1 (centres undefined),-1.29% (inactive)
22,COc1cc(/C=C/C(=O)OCC(=O)Nc2cccc(Oc3ccccc3)c2)ccc1O,6.01% (inactive)
23,Cn1c(=O)c2c(ncn2CC(COCc2ccccc2Cl)OCc2ccccc2Cl)n(C)c1=O (centres undefined),2.8% (inactive)

row,SMILES,inhibition
1,O=C(CCCn1c(SCC(=O)c2ccc(F)cc2)nc2ccccc2c1=O)NCc1ccco1,-1.64% (inactive)
2,CCc1ccccc1N1CN(Cc2ccco2)CNC1=S,-2.75% (inactive)
3,CCC(=O)Nc1cccc(C2=NOC3(C2)C[C@@H](C(N)=O)N(C(=O)c2cc([N+](=O)[O-])cc([N+](=O)[O-])c2C)C3)c1 (some centres undefined),3.54% (inactive)
4,O=C(Nc1ccc2ccccc2c1)Nc1ccc2snnc2c1,-25.9% (inactive)
5,Cc1ccccc1NC(=O)CSC1=NCCN1,-0.3% (inactive)
6,O=C(C/C(=N\NC(=O)c1ccccc1Br)C(F)(F)F)c1cccs1,1.64% (inactive)
7,COc1ccc(Nc2nc(-c3cccnc3)nc3ccccc23)cn1,-1.81% (inactive)
8,COc1ccc(C(=O)Nc2c(N)nc(SCC(=O)Nc3ccc(C(C)=O)cc3)[nH]c2=O)cc1,2.83% (inactive)
9,CC(C)c1ccc2oc(=O)cc(CN3CCN(Cc4ccccc4)CC3)c2c1,0.92% (inactive)
10,COc1ccc(-c2csc(NC(=O)COC(=O)c3ccc(Br)o3)n2)cc1,-1.38% (inactive)
11,c1ccc2c(-c3nn4nnnc4c4ccccc34)cccc2c1,3.27% (inactive)
12,Cc1nn(-c2ccccc2)c2c1C(c1ccc(F)cc1)C(C#N)=C(N)O2 (centres undefined),4.31% (inactive)
13,COC(=O)CN1C(=O)[C@H]2[C@@H](/C=C/c3ccccc3)N3C(=O)CN(CC4CC4)C(=O)[C@@]3(Cc3ccccc3)[C@H]2C1=O,-4.39% (inactive)
14,Cc1cc(C)cc(C(=O)NC2C(=O)N3C(C(=O)O)=C(CSc4nnc(C)s4)CSC23)c1 (centres undefined),0.52% (inactive)
15,COc1ccccc1NS(=O)(=O)c1ccc(C)c(C(=O)NCC(c2ccco2)N(C)C)c1 (centres undefined),-0.42% (inactive)
16,O=C(NC1CC1)c1ccc(-c2ccccc2)cc1,34.3% (active)
17,COc1ccc(-c2csc(-c3cccs3)n2)cc1OC,3.25% (inactive)
18,O=C(O)c1cccc(N2C(=O)Nc3ccccc3N2O)c1,0.58% (inactive)
19,Nc1ccc2nc3c(=O)[nH]c(=S)[nH]c3nc2c1,29.3% (active)
20,O=C(NCCN1C(=O)S/C(=C\c2cccnc2)C1=O)c1cccc(OC(F)F)c1,2.13% (inactive)
21,Cc1cc(=O)oc2c3c(cc(OCC(=O)NCc4ccccn4)c12)OC(C)(C)CC3,-1.76% (inactive)
22,Cc1ccccc1N1CC(C(=O)Nc2nnc(SCCC3OCCO3)s2)CC1=O (centres undefined),5.32% (inactive)
23,CC(C)(C)c1ccc(/C=C2\SC(=O)N=C2N)cc1,-2.33% (inactive)

row,SMILES,inhibition
1,O=C1NC(c2cccc(Cl)c2)Nc2ccccc21 (centres undefined),-1.96% (inactive)
2,O=C(N/N=C/c1sc(N2CCCCC2)nc1-c1cccs1)c1cccnc1,30.7% (active)
3,CCCCCCC(=O)Nc1nc(C)c(-c2csc(Nc3cc(Cl)ccc3OC)n2)s1,11.8% (inactive)
4,N/C(=N\OC(=O)CCc1ccccc1)c1cccnc1,-0.43% (inactive)
5,O=Cc1c(NCCCN2CCCC2=O)c2ccccc2[nH]c1=O,0.62% (inactive)
6,CCC1(c2ccccc2)NC(=O)N(CC(=O)c2ccc3c(c2)OCO3)C1=O (centres undefined),1.48% (inactive)
7,C=C1C2C[C@H](O)C(C)(C)[C@@]2(O)[C@H](O)C[C@]23C[C@@](C)(O)[C@H](CC[C@H]12)[C@H]3O (some centres undefined),-4.05% (inactive)
8,O=C(CCC(=O)n1ncc2ccccc21)NCc1ccccc1Cl,0.79% (inactive)
9,COc1ccc(OCc2nnc3n2N=C(c2ccccc2)C(CC(=O)O)S3)cc1 (centres undefined),-0.94% (inactive)
10,O=[N+]([O-])c1ccc(N/N=C/c2ccccc2)cc1,5.14% (inactive)
11,O=C(COC(=O)c1cc(=O)[nH]c2ccccc12)Nc1nc(-c2cccc(Br)c2)cs1,-30.4% (inactive)
12,CO/N=C/c1ccc(N2CCN(C(=O)c3cccc(Cl)c3)CC2)c([N+](=O)[O-])c1,4.08% (inactive)
13,FC(F)(F)c1cc(-c2ccco2)nc(NCc2ccc(Cl)cc2)n1,-10.7% (inactive)
14,O=C(OCC1O[C@@H](OC(=O)c2cc(O)c(O)c(O)c2)[C@@H](OC(=O)c2cc(O)c(O)c(O)c2)[C@@H](OC(=O)c2cc(O)c(O)c(O)c2)[C@@H]1OC(=O)c1cc(O)c(O)c(O)c1)c1cc(O)c(O)c(O)c1 (some centres undefined),62.1% (active)
15,CC(C)(C)C(=O)OCc1nc(-c2ccc(O)c(O)c2)cs1,-1.7% (inactive)
16,Cc1cc(C)cc(NC(=O)NCc2ccccn2)c1,-2.47% (inactive)
17,COc1ccc2nc(NC(=O)NC3CCCCC3)sc2c1,4.3% (inactive)
18,CC(C)(C)C(=O)Nc1c(Br)c(C2CC2)nn1-c1ccccc1,1.83% (inactive)
19,COc1ccc(OC)c(Nc2nc(-c3ccc(O)c(O)c3)cs2)c1,20.1% (active)
20,COc1cc(Cl)c(C)cc1NC(=O)CSc1nnc(-c2ccco2)n1CC(C)C,0.55% (inactive)
21,COc1ccc(N2CCN(S(=O)(=O)c3cc4c5c(c3)C(C)C(=O)N5CCC4)CC2)cc1 (centres undefined),2.45% (inactive)
22,Cc1ccc(CN(C)Cc2cc(=O)oc3cc(C)c(Cl)cc23)cc1,9.93% (inactive)
23,Cc1nn(Cc2ccc(F)cc2)c(C)c1NC(=O)c1noc2c1CCc1ccccc1-2,-3.92% (inactive)

row,SMILES,inhibition
1,CCC(=O)c1ccc(OCC(=O)OCC(=O)NC2CCCCCC2)cc1,2.33% (inactive)
2,COC(=O)c1ccc(CNC(=O)c2ccc3oc(C(C)C)nc3c2)cc1,-1.84% (inactive)
3,COc1ccc(CC(=O)Nc2nc(-c3ccc(F)c(F)c3)cs2)cc1OC,-7.43% (inactive)
4,Cc1cc(/C=N/NC(=O)c2cccnc2)c(C)n1CC(C)C,0.13% (inactive)
5,Oc1ccc(C2Nc3cccc4cccc(c34)N2)cc1,44.7% (active)
6,Cc1cccc(-c2nc(Nc3ccc(O)cc3)c3ccccc3n2)c1,29.1% (active)
7,Cc1cc(C)cc(OCC(=O)NC(C)c2ccccc2)c1 (centres undefined),-2.91% (inactive)
8,COc1ccc(C2NC(=O)c3ccccc3N2)cc1 (centres undefined),-0.94% (inactive)
9,COc1ccc(-c2csc(NC(=O)COC(=O)Cc3ccc(Cl)cc3Cl)n2)cc1,25.7% (active)
10,COc1ccc2oc(=O)c(C(=O)NCc3ccccn3)cc2c1,1.13% (inactive)
11,CCOc1ccc(S(=O)(=O)Nc2nccs2)cc1,2.3% (inactive)
12,CC(=O)Nc1ccc(NC(=O)CC2CCCC2)cc1,3.46% (inactive)
13,CC(/C=N/NC(=O)c1cc(-c2ccc3ccccc3c2)n[nH]1)=C\c1ccco1,-15.2% (inactive)
14,Cc1noc(C)c1S(=O)(=O)N(C)Cc1ccccc1,-2.49% (inactive)
15,CCOC(=O)c1c(CC(C)C)csc1/N=C/C1=C(O)CCCC1=O,-3.29% (inactive)
16,O=C(O)CCN=C1CCc2ccccc2N1,9.07% (inactive)
17,CCC(C)N(C(=O)COC(=O)c1nc(Cl)ccc1Cl)C1CCS(=O)(=O)C1 (centres undefined),4.9% (inactive)
18,COc1c(F)c(F)c(-c2csc(N)n2)c(F)c1F,2.83% (inactive)
19,COC/C=C/C1=CC2=CC(=O)C(C)(OC(=O)CCC(=O)OC)C(=O)C2=CO1 (centres undefined),8.02% (inactive)
20,C/C(=N\Nc1cccc(C(=O)O)c1)c1ccc2c(c1)Nc1ccccc1S2,20% (active)
